Here are results for eight compounds from PubChem BioAssay (NCI).

Compounds without any hit were thinned out: in the full panel of roughly 83,000, 20% have a hit.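 Results are percent growth after 48 hours of single-concentration exposure. 100 means growth as in untreated cells, lower positive values show inhibition; negative values down to -100 show cell death.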 Values without a mark were called inactive. Activity calls are given as the source filed them. How the source made its calls: active means growth percent below 10; inactive means the rest.

Test systems include SR leukemia; RPMI-8226 leukemia; OVCAR-8 ovarian; OVCAR-5 ovarian; OVCAR-4 ovarian; SK-OV-3 ovarian; IGROV1 ovarian; OVCAR-3 ovarian; HS 578T breast; NCI/ADR-RES ovarian; MDA-MB-435 melanoma; SW-620 colon; MCF7 breast; HCT-116 colon; HCC-2998 colon; KM12 colon; T-47D breast; BT-549 breast.
Common to all, as to test: NCI-60 one-dose screen, 48 h (100 = growth as untreated, 0 = no growth, -100 = all killed)
What all share (conditions): 10 µM unless noted

With `O=[N+]([O-])c1ccc(N/N=C(\C(=N/Nc2ccc([N+](=O)[O-])cc2[N+](=O)[O-])c2ccccc2)c2ccccc2)c([N+](=O)[O-])c1`, the growth was -1.67% (active) in the assay on SR leukemia; 93.3% in the assay with RPMI-8226 leukemia; 87.6% in the assay with OVCAR-8 ovarian; 98.4% with OVCAR-5 ovarian; 5.4% (active) in the assay with OVCAR-4 ovarian; 106% with SK-OV-3 ovarian. Also, the growth in the assay on IGROV1 ovarian is 92.3%; in the assay on OVCAR-3 ovarian it was 84%; with HS 578T breast it was 74.4%; with NCI/ADR-RES ovarian it was 90.4%; in the assay with MDA-MB-435 melanoma, 77.8%; in the assay on SW-620 colon, 72.8%. Further, the growth in the assay on MCF7 breast was 96.3%; in the assay on HCT-116 colon it was 65%; in the assay with HCC-2998 colon, 89.6%; in the assay with KM12 colon it was 88.5%.
Take `COC(=O)[C@]12CC[C@@H](C(C)=O)[C@@H]1[C@H]1CC[C@@H]3[C@@]4(C)C/C(=C/c5cccnc5)C(=O)C(C)(C)[C@@H]4CC[C@@]3(C)[C@]1(C)CC2`: the growth in the assay on SR leukemia was 12.3%; with RPMI-8226 leukemia, 2.88% (active); in the assay on OVCAR-8 ovarian, 38.7%; with OVCAR-5 ovarian, 114%; in the assay on OVCAR-4 ovarian, 26.7%; in the assay with SK-OV-3 ovarian, 93.7%. The growth was 85.8% in the assay with IGROV1 ovarian; 49% in the assay with OVCAR-3 ovarian; 74.8% with HS 578T breast; 24.4% with T-47D breast; 46% with BT-549 breast; 72.6% in the assay with MDA-MB-435 melanoma. The growth in the assay on SW-620 colon was 25.3%; with MCF7 breast, 19.2%; with HCT-116 colon it was 3.92% (active); in the assay with HCC-2998 colon, 75.8%; in the assay on KM12 colon it was 60.5%.
Consider `COc1ccc(OC)c(-c2c(C#N)c(-c3ccco3)nc3c2c(-c2ccccc2)nn3-c2ccccc2)c1`, for which the growth in the assay with SR leukemia is 101%; with RPMI-8226 leukemia it was 96.7%; in the assay on OVCAR-8 ovarian, 96.2%; with OVCAR-5 ovarian it was 95.5%; in the assay on OVCAR-4 ovarian it was 103%; with SK-OV-3 ovarian, 95.8%. Also, the growth in the assay on IGROV1 ovarian was 88.9%; in the assay on OVCAR-3 ovarian, 112%; in the assay with HS 578T breast it was 86.2%; with T-47D breast it was 84%; with BT-549 breast, 108%; in the assay with MDA-MB-435 melanoma, 106%. Also, the growth in the assay on SW-620 colon is 95.8%; in the assay on MCF7 breast, 94.7%; with HCT-116 colon it was 87.8%; in the assay on HCC-2998 colon, 105%; with KM12 colon, 106%.
Take `O=S(=O)(NCCNc1cc(-c2cn(-c3ccccc3)nc2-c2cccc(O)c2)ccn1)c1ccccc1`: the growth in the assay on SR leukemia was 11.7%; with RPMI-8226 leukemia, 32.7%; in the assay with OVCAR-8 ovarian it was 49.8%; in the assay with OVCAR-5 ovarian, 92.1%; in the assay on OVCAR-4 ovarian, 56.3%; with SK-OV-3 ovarian, 69.5%. For the same compound, the growth was 57.1% in the assay on IGROV1 ovarian; 63.3% in the assay on OVCAR-3 ovarian; 45.2% with HS 578T breast; 43.9% in the assay with NCI/ADR-RES ovarian; 26.4% in the assay on T-47D breast; 14.7% in the assay with MDA-MB-435 melanoma. The growth with SW-620 colon was 44.4%; with MCF7 breast, 37.2%; in the assay with HCT-116 colon, 49.5%; in the assay on HCC-2998 colon it was 25.4%; in the assay with KM12 colon it was 36.7%.
In the case of `C=C(C)[C@@H]1CC[C@]2(CN)CC[C@]3(C)[C@H](CC[C@@H]4[C@@](C)(CCCN)[C@H](C(=C)C)CC[C@]43C)[C@@H]12`, the growth in the assay on SR leukemia was -3.93% (active); in the assay with RPMI-8226 leukemia, 58.5%; in the assay on OVCAR-8 ovarian, 94.1%; in the assay with OVCAR-5 ovarian, 103%; with OVCAR-4 ovarian it was 102%; in the assay on SK-OV-3 ovarian it was 107%. Also, the growth with IGROV1 ovarian is 86.9%; in the assay with OVCAR-3 ovarian it was 89.4%; in the assay with HS 578T breast, 89.4%; in the assay with NCI/ADR-RES ovarian it was 94.5%; in the assay on T-47D breast, 88.6%; in the assay on MDA-MB-435 melanoma, 96.2%. Also, the growth with SW-620 colon was 88.9%; in the assay on MCF7 breast, 71.8%; in the assay on HCT-116 colon, 50.1%; with HCC-2998 colon it was 77%; in the assay with KM12 colon, 88.1%.
Turning to `CC(=O)c1c(C)[nH]c(-c2nc3ccc(N4CCN(C)CC4)cc3[nH]2)c1-c1ccc(N(C)C)cc1`, the growth is 33% in the assay with SR leukemia; 0.258% (active) with RPMI-8226 leukemia; 43.7% in the assay with OVCAR-8 ovarian; 41.6% in the assay on OVCAR-5 ovarian; 37.2% with OVCAR-4 ovarian; 12.6% in the assay with SK-OV-3 ovarian. In addition, the growth with IGROV1 ovarian is 15.6%; with OVCAR-3 ovarian, 34.6%; in the assay with HS 578T breast, 21.1%; in the assay with NCI/ADR-RES ovarian it was 34.2%; in the assay on T-47D breast, 23.8%; in the assay with MDA-MB-435 melanoma, 27.1%. Also, the growth in the assay with SW-620 colon is 56.8%; in the assay with HCT-116 colon it was 23.2%; in the assay with HCC-2998 colon, 30.3%; with KM12 colon, 37.2%.
`COc1ccc(/C=C/C(=O)NCCO)cc1`: the growth in the assay with SR leukemia is 91.9%; in the assay on RPMI-8226 leukemia, 105%; in the assay on OVCAR-8 ovarian, 96.4%; in the assay on OVCAR-5 ovarian, 88.2%; in the assay with OVCAR-4 ovarian it was 103%; in the assay on SK-OV-3 ovarian, 94.2%. Moreover, the growth in the assay with IGROV1 ovarian is 98.3%; with OVCAR-3 ovarian, 101%; with HS 578T breast, 92.4%; with T-47D breast, 89.8%; with BT-549 breast, 102%; in the assay with MDA-MB-435 melanoma it was 104%. For the same compound, the growth with SW-620 colon is 99.3%; in the assay with MCF7 breast, 94.8%; in the assay with HCT-116 colon, 101%; in the assay on HCC-2998 colon, 103%; with KM12 colon it was 103%.
On to `CC1(C)NCCC[C@]2(C)[C@H]3CC[C@@H]4[C@H]5[C@H](C(=O)/C=C/c6ccccn6)CC[C@]5(CO)CC[C@@]4(C)[C@]3(C)CC[C@@H]12`, for which the growth with SR leukemia is -19.6% (active); in the assay with RPMI-8226 leukemia, -13.1% (active); with OVCAR-8 ovarian, 47.6%; in the assay with OVCAR-5 ovarian, 97.9%; with OVCAR-4 ovarian, 35.9%; in the assay on SK-OV-3 ovarian, 82.2%. The growth with IGROV1 ovarian was 63.4%; in the assay on OVCAR-3 ovarian it was 40.9%; in the assay on HS 578T breast, 70.8%; in the assay on T-47D breast, 30.7%; in the assay on BT-549 breast, 64.6%; with MDA-MB-435 melanoma, 57.3%. In addition, the growth is -51% (active) with SW-620 colon; 20.3% in the assay with MCF7 breast; -7.47% (active) in the assay on HCT-116 colon; 47.9% in the assay with HCC-2998 colon; 25.5% in the assay on KM12 colon.
